Results taken from PubChem BioAssay.
“And” between values parts separate entries of the source, which are not always exact repeats. Equal values may be shown once. More than one record can exist for a structure, and the calls need not agree. The source made the active and inactive calls.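 The calls were made as follows, unless noted: active = inhibition at or above 50% relative to wild type and mutant plate controls; inactive = inhibition below 50%.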 Residues, ends and D or L forms follow the SMILES beside them.

Assays:
[1] = inhibitors of TNFa-induced NFkB p65 translocation, primary screen, imaging, HUVEC, MLSMR starter and 10KST1 sets (AID 438;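 active = inhibition above 20% together with a positive visual image hit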;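 also: compound added about 3h40 before a 20 min TNFalpha stimulation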;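 as to inhibition: signal is the nuclear over cytoplasmic p65 intensity ratio per well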); conditions: HUVEC TNFa-induced p65 nuclear translocation; cell count: measured here: nuclei count (cytotoxicity indicator), at 2.08 µM unless noted; inhibition: at 2 µM, stronger effect = higher value unless noted
[2] = inhibitors of mutant huntingtin aggregation, primary screen, imaging, exon1htt(103Q)mCFP cells, high-content imaging (AID 483;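 active = visual image review flags a hit and inhibition of aggregation exceeds 20%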;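 also: compound exposure lasted 3 days before fixation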;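 as to nuclei count: percent of the per-plate median nuclei count of sample wells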); conditions: exon1htt(103Q)mCFP cell line, aggregate imaging, at 2 µM; inhibition of aggregation: stronger effect = higher value; nuclei count: measured here: cell count, toxicity
[3] = inhibitors of E-selectin induction by TNFa, primary screen, imaging, HUVEC, immunofluorescence, MLSMR starter and 10KST1 sets (AID 487;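 active = visually confirmed hit in the image check and inhibition above 20%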;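 as to inhibition: signal is fraction of cell area covered by stained E-selectin grains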;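 as to nuclei count: 100% = median nuclei count of all wells on the same plate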); conditions: HUVEC TNFalpha-induced E-selectin immunofluorescence imaging, at 2 µM; inhibition: stronger effect = higher value; nuclei count: measured here: cell number, toxicity
[4] = DUSP6 inhibitors restoring Erk phosphorylation by chemical complementation, primary imaging in DUSP6-transfected HeLa (AID 609;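 active = compounds giving at least 50% inhibition in the cell-based MKP-3 phosphatase rescue imaging test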;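 as to inhibition: phospho-Erk level distribution per well compared with pooled transfected vehicle control wells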); conditions: HeLa MKP-3 transfected, phospho-Erk imaging KS statistic, at 10 µM
[5] = target: Dual specificity protein phosphatase 6 (Homo sapiens) (UniProt Q16828); assay: as above; conditions: HeLa MKP-3 transfected, phospho-Erk imaging KS statistic, at 10 µM, stronger effect = higher value
[6] = target: Voltage-gated potassium channel subunit beta-2 (Rattus norvegicus) (UniProt P62483); assay: KvBeta enzyme negative modulators, primary screen, biochemical, NADPH fluorescence (AID 622;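 active = fluorescence slope higher than the sample average by over 3 SD, cut at about -0.22 in these data, passing the limit was not always enough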;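 also: slope of raw intensity against log time taken from 70 to 1610 s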); conditions: recombinant KvBeta, 4-cyanobenzaldehyde reduction, at 10 µM, stronger effect = higher value
[7] = target: Voltage-gated potassium channel subunit beta-2 (Rattus norvegicus) (UniProt P62483); assay: KvBeta positive modulators, primary screen, biochemical, NADPH fluorescence (AID 623;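 active = NADPH fluorescence slope more negative than the mean of all samples by about 3 SD, 99.7% confidence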;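 also: fluorescence intensity change per second fitted from 20 to 320 s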); conditions: Recombinant KvBeta, NADPH fluorescence decrease slope, 10 min; at 10 µM; stronger effect = lower value
[8] = target: Alpha-2C adrenergic receptor (Homo sapiens) (UniProt P18825); assay: modulators of alpha2C/GIRK thallium flux, primary screen, cell-based, HEK293 alpha2C/GIRK1/2 (AID 624;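 active = fluorescence slope after compound addition differing from the mean of all screened samples at 99.7% confidence, in either direction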;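 also: slope of fluorescence ratio to pre-addition baseline per second over 15 to 24 s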); conditions: thallium flux BTC fluorescence, at 10 µM, actives lie on both sides
[9] = inhibitors of larval lipid processing in zebrafish, primary screen, whole organism, PED6 fluorescence, gall bladder and intestine (AID 686;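 active = a full or partial loss of lipid-probe fluorescence in the fish gall bladder, intestine or both, judged by eye; inactive = no fluorescence loss, or compound toxic to the fish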;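 also: larvae 5 to 7 days old with five fish per well; signal comes from phospholipase A2 cleavage of quenched PED6 carried via bile; overnight exposure to compound and PED6 before scoring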); conditions: Zebrafish larvae PED6 lipid processing, fluorescence scoring
[10] = inhibitors of Chlamydomonas gravitaxis, primary screen, whole organism, Chlamydomonas reinhardtii, WT vs cilia-less mutant, absorbance, 96-well (AID 463189); conditions: OD600 absorbance, 2 days, at 10 µM, stronger effect = higher value;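 also: 0% = wild type cc124 cells in DMSO and 100% = ciliumless bld1 mutant cells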
[11] = inhibitors of Sendai virus-induced IRF3 signaling, primary screen, TLR/RLR signaling modifier project, cell-based, Sendai virus stimulus, luciferase, 10K MLSCN set (AID 602276;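 active = inhibition at or above 50% at 10 µM; inactive = inhibition below 50%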;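 also: firefly luciferase from ISG56 promoter only with Renilla not read in this screen; 0% = Sendai virus plus DMSO and 100% = medium plus DMSO without virus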); conditions: HEK293 RL24 IRF3 luciferase reporter, at 10 µM, stronger effect = higher value
[12] = inhibitors of poly I:C-induced TLR3 signaling, primary screen, cell-based, poly I:C stimulus, luciferase, 10K MLSCN set (AID 602277;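 active = inhibition of the reporter signal at or above 50%; inactive = inhibition below 50%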); conditions: HEK293-TLR3 RL24 IRF3 luciferase reporter, at 10 µM, stronger effect = higher value
[13] = target: Muscarinic acetylcholine receptor M4 (Homo sapiens) (UniProt P08173); assay: compounds altering M4/GIRK thallium flux, either direction, primary screen, M4 allosteric agonist project, cell-based, HEK293 M4/GIRK, BTC-AM (AID 625;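 active = fluorescence slope after compound addition differing from the mean of all tested samples at 99.7% confidence, mostly higher but some lower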;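 also: thallium influx through GIRK channels coupled to M4 in HEK293 cells with BTC-AM dye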); conditions: at 10 µM, actives lie on both sides
[14] = measured here: cell density z-score
[15] = measured here: nuclear c-Myc green intensity z-score
[16] = measured here: nuclear pErk red intensity z-score, stronger effect = higher value

Chain of Dual specificity protein phosphatase 6 (Homo sapiens) (Q16828 whole entry, looked up): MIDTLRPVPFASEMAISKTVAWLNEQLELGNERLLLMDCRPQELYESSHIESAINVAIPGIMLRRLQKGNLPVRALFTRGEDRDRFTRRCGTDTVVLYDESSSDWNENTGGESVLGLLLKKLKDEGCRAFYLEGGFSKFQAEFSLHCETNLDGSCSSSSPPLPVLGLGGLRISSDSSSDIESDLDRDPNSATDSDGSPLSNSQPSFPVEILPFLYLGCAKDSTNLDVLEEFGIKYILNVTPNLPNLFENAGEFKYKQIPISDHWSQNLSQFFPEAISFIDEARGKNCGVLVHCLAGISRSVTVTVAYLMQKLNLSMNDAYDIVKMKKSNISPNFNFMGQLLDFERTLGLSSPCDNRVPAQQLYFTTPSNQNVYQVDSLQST
Chain of Alpha-2C adrenergic receptor (Homo sapiens) (P18825 whole entry, looked up): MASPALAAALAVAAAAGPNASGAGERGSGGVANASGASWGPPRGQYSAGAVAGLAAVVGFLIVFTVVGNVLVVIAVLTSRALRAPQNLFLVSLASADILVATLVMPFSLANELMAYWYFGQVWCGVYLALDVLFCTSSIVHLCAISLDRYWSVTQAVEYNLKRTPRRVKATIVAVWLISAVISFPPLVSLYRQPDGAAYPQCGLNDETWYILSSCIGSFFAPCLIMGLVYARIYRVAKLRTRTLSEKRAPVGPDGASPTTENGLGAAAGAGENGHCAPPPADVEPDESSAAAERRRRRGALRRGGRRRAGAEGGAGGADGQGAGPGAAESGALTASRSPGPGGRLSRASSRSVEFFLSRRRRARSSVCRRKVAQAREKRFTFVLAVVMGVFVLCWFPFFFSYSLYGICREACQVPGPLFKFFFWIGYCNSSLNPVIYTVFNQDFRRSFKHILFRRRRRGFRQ
Chain of Voltage-gated potassium channel subunit beta-2 (Rattus norvegicus) (P62483 whole entry, looked up): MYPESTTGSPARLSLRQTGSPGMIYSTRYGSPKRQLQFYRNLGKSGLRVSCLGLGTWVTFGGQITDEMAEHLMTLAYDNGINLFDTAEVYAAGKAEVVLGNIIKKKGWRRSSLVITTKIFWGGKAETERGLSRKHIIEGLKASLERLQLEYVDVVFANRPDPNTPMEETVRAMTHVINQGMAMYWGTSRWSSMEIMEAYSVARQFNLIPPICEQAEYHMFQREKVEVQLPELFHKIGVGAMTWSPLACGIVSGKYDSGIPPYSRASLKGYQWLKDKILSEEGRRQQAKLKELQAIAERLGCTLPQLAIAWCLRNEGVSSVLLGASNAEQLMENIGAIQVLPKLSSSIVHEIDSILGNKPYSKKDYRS
Chain of Muscarinic acetylcholine receptor M4 (Homo sapiens) (P08173 whole entry, looked up): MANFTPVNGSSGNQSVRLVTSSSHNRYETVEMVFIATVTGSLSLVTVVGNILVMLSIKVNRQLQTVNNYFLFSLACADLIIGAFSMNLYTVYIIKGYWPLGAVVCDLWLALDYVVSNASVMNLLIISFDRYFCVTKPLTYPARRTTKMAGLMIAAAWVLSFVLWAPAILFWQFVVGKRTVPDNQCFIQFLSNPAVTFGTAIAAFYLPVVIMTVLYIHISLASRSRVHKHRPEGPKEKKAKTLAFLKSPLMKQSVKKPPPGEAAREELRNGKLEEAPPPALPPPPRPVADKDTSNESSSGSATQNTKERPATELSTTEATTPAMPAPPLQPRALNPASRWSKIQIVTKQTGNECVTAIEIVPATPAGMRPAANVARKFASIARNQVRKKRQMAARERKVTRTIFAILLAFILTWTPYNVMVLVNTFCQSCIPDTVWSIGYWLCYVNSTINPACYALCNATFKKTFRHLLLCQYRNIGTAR

| SMILES | cell count [1] | inhibition [1] | inhibition of aggregation [2] | nuclei count [2] | inhibition [3] | nuclei count [3] | z-score [4, 14] | z-score [4, 15] | z-score [4, 16] | inhibition [5] | fluorescence slope [6] | NADPH fluorescence slope [7] | slope [8] | outcome [9] | inhibition [10] | inhibition [11] | inhibition [12] | fluorescence slope [13] |
| --- | --- | --- | --- | --- | --- | --- | --- | --- | --- | --- | --- | --- | --- | --- | --- | --- | --- | --- |
| C#C[C@]1(O)CC[C@H]2[C@@H]3CCC4=CC(=O)CC[C@]4(C)[C@H]3CC[C@@]21C | 605 | 4.5% (inactive) | -1.7% (inactive) | 104% | -96.4% (inactive) | 120% | 0.928 | -0.272 | -0.147 | 19% (inactive) | -0.469 (inactive) | -5.4e-05 (inactive) | 0.00473 (inactive) | inactive | -7.99% (inactive) | 9.99% (inactive) | 37.9% (inactive) |  |
| CN1C[C@H](CNC(=O)OCc2ccccc2)C[C@@H]2c3cccc4c3c(cn4C)C[C@H]21 | 603 | 2.7% (inactive) | -59.5% (inactive) | 111% | -32.3% (inactive) | 110% | -0.59 | -0.701 | 1.38 | 1.38% (inactive) | -0.508 (inactive) | -3.6e-06 (inactive) | 0.0041 (inactive) | inactive | 0.679% (inactive) and 168% (active) | 1.55% (inactive) | 23.4% (inactive) |  |
| Nc1ccc(C2(c3ccc(N)cc3)CN3CCC2CC3)cc1 | 688 | -0.7% (inactive) | 1.5% (inactive) | 104% | -49.8% (inactive) | 138% | -0.8 | 0.409 | -0.625 | 1.12% (inactive) | -0.502 (inactive) | -3e-05 (inactive) | 0.00562 (inactive) | inactive | 8.44% (inactive) | 2.43% (inactive) | 13.5% (inactive) | 0.00533 (inactive) |
| CC(C)C[C@H](NC(=O)[C@@H]1CCCN1C(=O)[C@@H](N)Cc1ccc(O)cc1)C(=O)NCC(N)=O (H-YPLG-NH2) | 621 | -3.8% (inactive) | -9.8% (inactive) | 103% | -65.3% (inactive) | 104% | -0.734 | -0.49 | -1.27 | 1.48% (inactive) | -0.471 (inactive) | -6.7e-05 (inactive) | 0.00565 (inactive) | inactive | -9.78% (inactive) | 2.09% (inactive) | 31.8% (inactive) |  |
| NCC1(CC(=O)O)CCCCC1 | 645 | -5.2% (inactive) | -6.5% (inactive) | 100% | -78.6% (inactive) | 116% | -0.493 | 0.124 | -0.808 | 1.38% (inactive) | -0.493 (inactive) | -3.2e-05 (inactive) | 0.00518 (inactive) | inactive | 4.56% (inactive) and -5.83% (inactive) | -3.61% (inactive) | 3.7% (inactive) |  |
| CC1=NOC2(C)Nc3ncnn3C(c3ccccc3)C12 (stereo not given) | 604 | -11.4% (inactive) | 21% (inactive) | 85% | -129% (inactive) | 145% | 0.203 | 0.546 | 1.46 | 1.98% (inactive) | -0.454 (inactive) | -5.1e-05 (inactive) | 0.00521 (inactive) | inactive | 2.9% (inactive) | -5.02% (inactive) | 6.14% (inactive) | 0.00509 (inactive) |
| CC(C)(C)OC(=O)c1c(N)n(Cc2ccco2)c2nc3ccccc3nc12 | 394 | -12.8% (inactive) | -3.4% (inactive) | 81% | -57.4% (inactive) | 127% | 0.353 | -0.801 | -1.16 | 13.4% (inactive) | -0.293 (inactive) | 5.9e-05 (inactive) | 0.00636 (inactive) | inactive | 19.2% (inactive) | 6.73% (inactive) | -1.48% (inactive) |  |
| c1ccc2c3c([nH]c2c1)CNCC3 | 485 | -1.2% (inactive) | 3.2% (inactive) | 92.7% | -84.5% (inactive) | 114% | 0.136 | -0.573 | -0.521 | 23.4% (inactive) | -0.459 (inactive) | -6.4e-05 (inactive) | 0.00455 (inactive) |  | 24.5% (inactive) | 4.35% (inactive) | 51.6% (active) |  |
| C[N+]1(C)CCc2cc3c(cc2[C@H]1[C@@H]1OC(=O)c2c1ccc1c2OCO1)OCO3 | 633 | 1.1% (inactive) | -10.4% (inactive) | 110% | -58% (inactive) | 109% | 0.571 | -0.122 | -0.447 | 19.2% (inactive) | -0.486 (inactive) | -3.8e-05 (inactive) | 0.00504 (inactive) |  | 6.58% (inactive) and 16.9% (inactive) | 12.6% (inactive) | 45.3% (inactive) |  |
| CN1C(=O)CN=C(c2ccc(Cl)cc2)c2cc(Cl)ccc21 | 702 | -2.8% (inactive) | -25.6% (inactive) | 108% | -88.1% (inactive) | 128% | 0.107 | -0.617 | 0.523 | -6.41% (inactive) | -0.442 (inactive) | -4.1e-05 (inactive) | 0.00345 (inactive) | inactive; toxic | -0.225% (inactive) | 0.552% (inactive) | 32% (inactive) |  |
